According to PubChem BioAssay AID1159580 (chemical genetic matrix, 2015):
Values joined by “and” are separate entries in the source; they are usually repeats but may differ in a detail not shown here. Equal values may be shown once. The campaign covered roughly 5,500 compounds. About 2,000 (36%) were called active. Another 18% or so got no clear call; they are omitted. Rule as the data show it: active = normalized growth mostly below about 0.91 (no sharp cut-off); inconclusive = no clear call, values can overlap the other calls; inactive = mostly above about 0.92. The list shows a part of the results.

Test: chemical genetic growth profiling, strain panel (AID 1159580);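 also: tested at 20 µM; growth read once vehicle control cultures reached saturation at 30 °C; 1 = growth at the plate median or of vehicle wells; lower values mean less growth of the strain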
Settings: S. cerevisiae deletion strains, growth OD

Measured: normalized growth

CC(=O)[C@H]1CCC2C3C[C@H](C)C4=CC(=O)CC[C@]4(C)C3[C@@H](O)C[C@@]21C (stereo partly drawn)
inactive: locus YAL021C, strain ccr4, hits give low values 0.988 | locus YAL026C, strain drs2, hits give low values 0.989 | locus YAL030W, strain snc1, hits give low values 0.986 | locus YBL061C, strain skt5, hits give low values 0.988 | locus YBR009C, strain hhf1, hits give low values 1 | locus YBR021W, strain FUR4, hits give low values 0.979 | locus YBR023C, strain chs3, hits give low values 0.983 | locus YBR171W, strain sec66, hits give low values 0.973 | locus YBR229C, strain ROT2, hits give low values 0.994 | locus YBR231C, strain swc5, hits give low values 0.994 | locus YBR279W, strain paf1, hits give low values 0.99 | locus YCL011C, strain gbp2, hits give low values 0.964 | locus YCL016C, strain dcc1, hits give low values 0.953 | locus YCL029C, strain bik1, hits give low values 0.983 | locus YCL061C, strain MRC1, hits give low values 0.989 | locus YCL069W, strain vba3, hits give low values 0.983 | locus YCR088W, strain abp1, hits give low values 0.98 | locus YDL005C, strain med2, hits give low values 0.984 | locus YDL035C, strain GPR1, hits give low values 1.02 | locus YDL040C, strain nat1, hits give low values 0.987 | locus YDL074C, strain BRE1, hits give low values 0.98 | locus YDL101C, strain DUN1, hits give low values 0.993 | locus YDL134C, strain PPH21, hits give low values 1.01 | locus YDL185W, strain tfp1, hits give low values 0.965 | locus YDL192W, strain arf1, hits give low values 0.981 | locus YDR001C, strain nth1, hits give low values 0.977 | locus YDR069C, strain doa4, hits give low values 1.02 | locus YDR101C, strain arx1, hits give low values 0.989 | locus YDR137W, strain rgp1, hits give low values 0.921 | locus YDR159W, strain sac3, hits give low values 1.01 | locus YDR162C, strain NBP2, hits give low values 0.99 | locus YDR195W, strain ref2 0.997 | locus YDR297W, strain sur2, hits give low values 0.985 | locus YDR318W, strain mcm21, hits give low values 0.988 | locus YDR334W, strain swr1, hits give low values 0.963 | locus YDR335W, strain msn5, hits give low values 0.984 | locus YDR388W, hits give low values 0.986 | locus YDR392W, strain spt3, hits give low values 0.897 | locus YDR502C, strain sam2, hits give low values 0.978 | locus YEL003W, strain gim4, hits give low values 1 | locus YEL037C, strain rad23, hits give low values 0.975 | locus YEL061C, strain CIN8 (second series), hits give low values 0.977 | locus YEL061C, strain CIN8, hits give low values 0.99 | locus YER015W, strain faa2, hits give low values 0.992 | locus YER016W, strain bim1, hits give low values 0.996 | locus YER110C, hits give low values 0.969 | locus YER111C, strain swi4, hits give low values 0.982 | locus YER155C, strain BEM2 (second series), hits give low values 1 | locus YER155C, strain BEM2, hits give low values 0.991 | locus YER167W, strain BCK2, hits give low values 0.986 | locus YFR010W, strain ubp6, hits give low values 0.986 | locus YGL078C, strain dbp3, hits give low values 0.991 | locus YGL086W, strain mad1, hits give low values 1.01 | locus YGL167C, strain pmr1, hits give low values 0.971 | locus YGL173C, strain kem1, hits give low values 0.995 | locus YGL227W, strain vid30, hits give low values 0.978 | locus YGL240W, strain doc1, hits give low values 1.02 | locus YGL248W, strain PDE1, hits give low values 0.984 | locus YGL253W, strain hxk2, hits give low values 0.976 | locus YGR135W, strain pre9, hits give low values 0.939 | locus YGR252W, strain gcn5, hits give low values 1.06 | locus YHR013C, strain ard1, hits give low values 0.945 | locus YHR027C, strain rpn1, hits give low values 0.98 | locus YHR030C, strain SLT2, hits give low values 0.996 and 0.986 | locus YHR079C, strain IRE1 (second series), hits give low values 0.98 | locus YHR079C, strain IRE1, hits give low values 0.966 | locus YHR094C, strain hxt1, hits give low values 0.984 | locus YHR129C, strain ARP1, hits give low values 0.995 | locus YHR142W, strain chs7, hits give low values 0.95 | locus YHR200W, strain rpn10, hits give low values 0.981 | locus YIL066C, strain RNR3, hits give low values 0.993 | locus YIL073C, strain SPO22, hits give low values 0.899 | locus YIL125W, strain kgd1, hits give low values 0.996 | locus YIR030C, strain dcg1, hits give low values 0.975 | locus YJL092W, strain hpr5, hits give low values 0.977 | locus YJL095W, strain BCK1 (second series), hits give low values 0.982 | locus YJL095W, strain BCK1, hits give low values 0.969 and 0.976 | locus YJL115W, strain asf1, hits give low values 0.973 | locus YJL129C, strain trk1, hits give low values 0.959 | locus YJL134W, strain LCB3, hits give low values 0.99 | locus YJL154C, strain vps35, hits give low values 0.972 | locus YJL164C, strain tpk1, hits give low values 0.997 | locus YJL166W, strain qcr8, hits give low values 0.979 | locus YJL168C, strain set2, hits give low values 0.994 | locus YJL187C, strain SWE1 (second series), hits give low values 0.993 | locus YJL187C, strain SWE1, hits give low values 0.985 | locus YJR043C, strain POL32, hits give low values 1.03 | locus YJR066W, strain TOR1, hits give low values 0.925
